Data on 28 compounds can be found in the supplement of paper PMC8371130.

Where a name gives a salt, the structure may show the parent alone.

In this experiment the test system is HL-1. Kind of experiment: relative cell viability (CellTiter-Glo) vs DMSO control (% of DMSO control); higher = more viable cells. To be noted: oxygen condition: normoxia 72 h; 200 nM. Put shortly: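 One day after HL-1 mouse atrial cardiomyocytes were plated (1000 cells per well, 384-well plates) with compounds at 40, 200, 1000 or 5000 nM in 0.01% DMSO, they were transferred to a hypoxic workstation at 1% O2. After 48 h there, the cells were reoxygenated for 24 h in a normal incubator, and comparison cells stayed in normoxia throughout the same time. Cell viability was quantified with CellTiter-Glo luminescence and normalised to vehicle-treated control cells.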
`CCOc1nc2cccc(C(=O)OC(C)OC(=O)OC3CCCCC3)c2n1Cc1ccc(-c2ccccc2-c2nn[nH]n2)cc1` (stereo not drawn) [Candesartan cilexetil] displayed a relative cell viability of 102.
To `Nc1cc(N2CCCCC2)nc(N)[n+]1[O-]` [Minoxidil] belongs 109.
To `Cc1ccc(NC(=O)c2ccc(CN3CCN(C)CC3)cc2)cc1Nc1nccc(-c2cccnc2)n1` [Imatinib Mesylate] belongs 146.
Next, `OCCN(CCO)c1nc(N2CCCCC2)c2nc(N(CCO)CCO)nc(N3CCCCC3)c2n1` [Dipyridamole]: 98.7; `Nc1ccn([C@@H]2O[C@H](CO)[C@@H](O)C2(F)F)c(=O)n1` [Gemcitabine HCl]: 4.75; `CCCCCCNC(=O)n1cc(F)c(=O)[nH]c1=O` [Carmofur]: 81.2.
In turn, `CC(S)C(=O)NCC(=O)O` (stereo not drawn) [Tiopronin] returned a relative cell viability of 98.9.
To `COc1cc(C(C)=O)ccc1OCCCN1CCC(c2noc3cc(F)ccc23)CC1` [Iloperidone] belongs 109.
In the case of `CCN1CCC[C@H]1CNC(=O)c1cc(S(N)(=O)=O)ccc1OC` [Levosulpiride], the relative cell viability worked out at 108.
`NS(=O)(=O)Cc1noc2ccccc12` [Zonisamide] displayed a relative cell viability of 112.
The compound `Cc1nc2n(c(=O)c1CCN1CCC(c3noc4cc(F)ccc34)CC1)CCCC2` [Risperidone] returned a relative cell viability of 109.
Regarding `Cc1c(OCC(F)(F)F)ccnc1C[S@@+]([O-])c1nc2ccccc2[nH]1` [Dexlansoprazole], the relative cell viability turned out to be 97.7.
Take `Cc1cc(N)c2ccccc2[n+]1CCCCCCCCCC[n+]1c(C)cc(N)c2ccccc21` [Dequalinium chloride]: the relative cell viability stood at 107.
`COc1cc2c(cc1OC)CC(=O)N(CCCN(C)C[C@H]1Cc3cc(OC)c(OC)cc31)CC2` [Ivabradine HCl]: the relative cell viability stood at 106.
Next, `CC(C)(Sc1cc(C(C)(C)C)c(O)c(C(C)(C)C)c1)Sc1cc(C(C)(C)C)c(O)c(C(C)(C)C)c1` [Probucol]: 103; `COc1cc([C@@H]2c3cc4c(cc3[C@@H](O[C@@H]3O[C@@H]5CO[C@@H](C)O[C@H]5[C@H](O)[C@H]3O)[C@H]3COC(=O)[C@H]23)OCO4)cc(OC)c1O` [Etoposide]: 60.8.
Next, `Cc1ccc(C(=O)c2cc(O)c(O)c([N+](=O)[O-])c2)cc1` [Tolcapone]: 102.
To `CC[C@]1(O)C[C@@H]2CN(CCc3c([nH]c4ccccc34)[C@@](C(=O)OC)(c3cc4c(cc3OC)N(C)[C@H]3[C@@](O)(C(=O)OC)[C@H](OC(C)=O)[C@]5(CC)C=CCN6CC[C@]43[C@@H]65)C2)C1` [Vinblastine] belongs 32.3; to `CN1CCC(=C2c3ccccc3CC(=O)c3sccc32)CC1` [Ketotifen fumarate], 100; to `CN(C)CC/C=C1/c2ccccc2COc2ccc(CC(=O)O)cc21` [Olopatadine hydrochloride], 91.6.
For `CCC[C@@H]1C[C@@H](C(=O)N[C@@H]([C@H]2O[C@H](SC)[C@H](O)[C@@H](O)[C@H]2O)[C@@H](C)O)N(C)C1` [Lincomycin hydrochloride], the relative cell viability stood at 98.3.
In turn, `CO[C@H]1C[C@@H]2CC[C@@H](C)[C@@](O)(O2)C(=O)C(=O)N2CCCC[C@H]2C(=O)O[C@H]([C@H](C)C[C@@H]2CC[C@@H](OC(=O)C(C)(CO)CO)[C@H](OC)C2)CC(=O)[C@H](C)/C=C(\C)[C@@H](O)[C@@H](OC)C(=O)[C@H](C)C[C@H](C)/C=C/C=C/C=C/1C` [Temsirolimus] registered a relative cell viability of 67.5.
Next, `Cc1[nH]c(=O)c(C#N)cc1-c1ccncc1` [Milrinone]: 108.
To `C=CC[N+]1([C@H]2C[C@H]3[C@@H]4CC[C@H]5C[C@H](O)[C@@H](N6CCOCC6)C[C@]5(C)[C@H]4CC[C@]3(C)[C@H]2OC(C)=O)CCCC1` [Rocuronium bromide] belongs 104; to `CCOc1ccc2ccccc2c1C(=O)N[C@@H]1C(=O)N2[C@@H]1SC(C)(C)[C@@H]2C(=O)O` [nafcillin sodium monohydrate], 101.
To `CCOC(=O)[C@H](CCc1ccccc1)N[C@@H](C)C(=O)N1CCC[C@H]1C(=O)O` [Enalapril maleate] belongs 103; to `COc1cccc2c1C(=O)c1c(O)c3c(c(O)c1C2=O)C[C@@](O)(C(=O)CO)C[C@@H]3O[C@H]1C[C@H](N)[C@@H](O)[C@H](C)O1` [Epirubicin Hydrochloride], 97.6; to `CC1=C(/C=C/C(C)=C/C=C/C(C)=C\C(=O)O)C(C)(C)CCC1` [Isotretinoin], 104.
